Format in all cases: functional
Assay [1] relates to Plasmodium falciparum. As to the kind of experiment: GSK_TCMDC: Inhibition of Plasmodium falciparum 3D7 in whole red blood cells, using parasite LDH activity as an index of growth. Test compounds present at 2uM.
Assay [2] has as its system Plasmodium falciparum. In words: GSK_TCMDC: Inhibition of Plasmodium falciparum Dd2 in whole red blood cells, using parasite LDH activity as an index of growth. Test compounds present at 2uM.
The subject of assay [3] is HepG2. In words: GSK_TCMDC: Percent inhibition of human HepG2 cell line. Test compounds present at 10uM.

As for `Cc1cc(N[C@@H](Cc2ccccc2)C(=O)NCc2cccc(F)c2)nc(Nc2ccccc2)n1.O=C(O)C(F)(F)F`, the Inhibition (usually the share of the control response that was lost under treatment) in assay [1] was 100%; in assay [2] it was 92%; in assay [3] it was 20%.
On to `O=C(O)C(F)(F)F.OCCN1CCN(Cc2cccc(-c3cccc(-c4nc5cc(F)ccc5[nH]4)c3)c2)CC1`, for which the Inhibition in assay [1] was 100%; in assay [2], 99%; in assay [3], 41%.
With `CN1CCCC(CN2CCN(Cc3ccc(-c4ccc(-c5nc6cc(F)ccc6[nH]5)s4)cc3)CC2)C1.O=C(O)C(F)(F)F` (centres undefined), the results for the Inhibition in assay [1], in assay [2] and in assay [3] were 100%, 100% and 73%, respectively.
Take `Cc1ccc(NC(=O)N2CCCN(CCCCCNC(=O)/C=C/c3ccc(Cl)c(Cl)c3)CC2)cc1C`: the Inhibition in assay [1] is on record as 100%; in assay [2] it was 4%; in assay [3], 62%.
As for `Cc1ccc(O)cc1Nc1ccnc2cc(-c3csc(CN4CCN(C)CC4)n3)ccc12`, the values for the Inhibition in assay [1], in assay [2] and in assay [3] were 100%, 77% and 6%, respectively.
Consider `COc1ccccc1CCNc1nc(C)cc(N[C@@H](Cc2ccccc2)C(=O)NCc2cccc(F)c2)n1.O=C(O)C(F)(F)F`, for which the Inhibition was found to be 99% in assay [1], 86% in assay [2] and 31% in assay [3].
As for `COc1ccc(CNCCCCCCNCc2ccc(OC)c3ccccc23)c2ccccc12.Cl`, the Inhibition is recorded as 100% in assay [1], 49% in assay [2] and 100% in assay [3].
As to `COc1ccc(CNCc2cccc(-c3ccc(-c4nc5cc(C(F)(F)F)ccc5[nH]4)cc3)c2)cc1.O=C(O)C(F)(F)F`, the Inhibition was 100% in assay [1], 95% in assay [2] and 23% in assay [3].
In the case of `CCOC(=O)c1nc(-c2ccccc2)[nH]c1NC(=S)NC1CCCCC1`, the Inhibition is 96% in assay [1], 1% in assay [2] and 6% in assay [3].
For `O=C(NC(CCCN1CCC2(CC1)OCc1ccccc12)c1ccc(Cl)c(Cl)c1)c1cc(C(F)(F)F)cc(C(F)(F)F)c1` (centres undefined), the Inhibition in assay [1] stood at 100%; in assay [2] it was 99%; in assay [3], 55%.
As to `CN1CCN(CC(=O)Nc2ccc(-c3ccc(-c4nc5cc(C(F)(F)F)ccc5[nH]4)s3)cc2)CC1`, the values for the Inhibition in assay [1], in assay [2] and in assay [3] were 100%, 73% and 84%, respectively.
On the same counts, the results for `O=C(/C=C/c1ccc(Cl)c(Cl)c1)NCCCCCN1CCC(CCNC(=O)/C=C/c2cc(C(F)(F)F)ccc2F)CC1` are 98%, 46% and 25%.
The like results for `CC(C)CCNCc1ccc(OCc2ccccc2COc2ccc(CNCCC(C)C)cc2I)c(I)c1.Cl` were, in that order, 100%, 78% and 99%.
On the same counts, the results for `CCN(CC)CCN(CCCc1ccc(-c2ccc(C(F)(F)F)cc2)cc1)C(=O)Cn1c(CCc2cccc(F)c2F)nc(=O)c2ccccc21.O=C(O)C(O)C(O)C(=O)O` are 100%, 49% and 37%.
For the molecule `Cc1cc(N[C@@H](Cc2ccccc2)C(=O)NCCc2ccccc2)nc(NCCc2ccccc2)n1.O=C(O)C(F)(F)F`, the results for the Inhibition in assay [1], in assay [2] and in assay [3] were 100%, 57% and 0%, respectively.
On the same counts, the results for `NC(=O)c1cc2nc(NC3CCC3)nc(Nc3cccc4[nH]ncc34)c2[nH]1.O=CO` are 100%, 62% and 9%.
Regarding `CCCCCN1CCCCC(NS(=O)(=O)c2ccc(C(=O)Nc3cccc(C(F)(F)F)c3)cc2)C1.O=C(O)C(F)(F)F` (centres undefined), the Inhibition worked out at 93% in assay [1], 2% in assay [2] and 14% in assay [3].
On to `CC(C)N1CCC(N(Cc2ccc(-c3ccc(C(F)(F)F)cc3)cc2)C(=O)Cn2c(CCc3cccc(F)c3F)cc(=O)c3ccccc32)CC1.O=C(O)C(O)C(O)C(=O)O`, for which the results for the Inhibition in assay [1], in assay [2] and in assay [3] were 99%, 73% and 50%, respectively.
On the same counts, the results for `Cc1ncccc1-c1cccc2c(NC(=O)Nc3ccc4nccc(N5CCN(C)CC5)c4c3)cccc12.Cl` are 100%, 96% and 19%.
In the case of `CN1CCN(c2cccc(NC(=O)c3ccc(-c4ccc(C#N)cc4)cc3)c2)CC1`, the Inhibition is 84% in assay [1], 7% in assay [2] and 31% in assay [3].
Regarding `COc1cccc(C2CCN(CCN3CCC(NC(=O)c4ccc(-c5ccc(C#N)cc5)cc4)CC3)CC2)c1`, the Inhibition was 98% in assay [1], 47% in assay [2] and 28% in assay [3].
Regarding `CC(C)CNC(=O)c1ccnc(-c2ccc(CNCCCc3ccccc3)cc2)c1.O=C(O)C(F)(F)F`, the Inhibition in assay [1] is reported as 99%; in assay [2], 22%; in assay [3] it was 12%.
On the same counts, the results for `Cc1ccc2[nH]c([N-]C#N)nc2c1.[Na+]` are 96%, 0% and 7%.
As for `COc1ccc(NC(=O)c2cc(NC(=O)C3(N)CC3)c(=O)n(Cc3ccc(C(N)=O)cc3)c2)cc1.O=C(O)C(F)(F)F`, the Inhibition is given as 95% in assay [1], 72% in assay [2] and 21% in assay [3].
For the molecule `CCCNCc1ccc(-c2ccc(CN(CCOC)C(=O)CC3CCCC3=O)cc2)nc1.O=C(O)C(F)(F)F` (centres undefined), the Inhibition was determined as 93% in assay [1], 9% in assay [2] and 5% in assay [3].
On the same counts, the results for `O=C1Nc2cccc3c2C1(CCCCCN1CCC(c2c[nH]c4ccncc24)CC1)CCC3` (centres undefined) are 95%, 3% and 8%.
The like results for `CCCCCCn1c(Sc2ccc(C#N)c([N+](=O)[O-])c2)nnc1-c1cccs1` were, in that order, 97%, 60% and 26%.
Take `CCCC(C)Nc1nc(C)cc(N[C@@H](CC(C)C)C(=O)Nc2ccc(OC)cc2)n1.O=C(O)C(F)(F)F` (some centres undefined): the Inhibition in assay [1] is listed as 98%; in assay [2], 68%; in assay [3], 18%.
The like results for `COc1cccc2sc(Nc3nc(-c4ccccn4)cs3)nc12` were, in that order, 94%, 76% and 41%.
With `Cc1cc(N[C@@H](Cc2ccccc2)C(=O)NC2CCCC2)nc(NCCOc2ccccc2)n1.O=C(O)C(F)(F)F`, the Inhibition in assay [1] is recorded as 98%; in assay [2] it was 48%; in assay [3], 40%.
For `CC(CN1CCN(CC(c2ccc(F)cc2)N2CCN(C)CC2)CC1)C(=O)c1ccc(O)cc1.O=C(O)/C=C\C(=O)O` (centres undefined), the Inhibition in assay [1] came out at 97%; in assay [2], 10%; in assay [3], 0%.
`Cl.N#Cc1ccc2c(c1)CCN(CCC1CCC(NC(=O)Nc3cnc4ccccc4c3)CC1)C2` (centres undefined): the Inhibition in assay [1] was 93%; in assay [2], 9%; in assay [3] it was 14%.
Regarding `COc1ccc(NC(=O)C2c3ccccc3C(=O)N(C3CCCC3)C2c2cccs2)cc1` (centres undefined), the Inhibition is on record as 93% in assay [1], 75% in assay [2] and 0% in assay [3].
